GRIN3A LBD mod – NR3A (human) ligand-binding domain modulation; NR3A LBD differential scanning fluorimetry, Tm shift; 0% = protein alone, 100% = glycine-bound protein; Tm shift relative to glycine control, % at 25 µM; 340,000 compounds, 2.5% hits;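 active = melting temperature shift of at least 10% of the positive control shift, at one fixed dose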
ADAM10 inh – ADAM10 inhibition, QFRET primary screen; recombinant ADAM10, EDANS/DABCYL FRET peptide cleavage, 3 h; inhibition, % at 7 µM; 370,000 compounds, 0.62% hits; AID 720582;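 active = inhibition above a per-campaign cutoff equal to the mean of compounds falling between control-based bounds plus 3 SD, cut at about 20% in these data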;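 also: 0% = DMSO wells while the 100% control is not disclosed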
aDG glyco up – increases alpha dystroglycan glycosylation; 360,000 compounds, 0.22% hits; activation, % at 10 µM; Pro5-aDG cells, alpha-DG glycosylation AlphaScreen (IIH6); 0% Pro5, 100% B10-LARGE cell signal;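 active = activation of at least 8% versus controls, or a plate z-score of at least 8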;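 also: Pro5 are CHO cells carrying HIG-tagged alpha-DG that lacks glycosylation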
FAS-TE inh – FAS thioesterase (human) inhibition. P49327. recombinant FAS-TE, OMFH fluorogenic substrate, fluorescence endpoint. inhibition, % at 15 µM. 360,000 compounds, 0.67% hits;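 active = compounds whose normalised, plate-corrected inhibition of enzyme fluorescence in the single-dose primary screen is 50% or more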;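 also: 0% = DMSO with enzyme and 100% = substrate without enzyme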
ADAM17 inh – ADAM17 inhibition, QFRET primary screen | P78536 | recombinant ADAM17, EDANS/DABCYL FRET peptide cleavage | inhibition, % at 6.95 µM | 370,000 compounds, 0.83% hits | AID 720648;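 active = inhibition above the mean of compounds lying between control limits plus 3 SD, set per campaign, cut at about 8.5% in these data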;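 also: 0% = DMSO-only wells as the low control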
Target sequence (P78536 215-824 limits assumed): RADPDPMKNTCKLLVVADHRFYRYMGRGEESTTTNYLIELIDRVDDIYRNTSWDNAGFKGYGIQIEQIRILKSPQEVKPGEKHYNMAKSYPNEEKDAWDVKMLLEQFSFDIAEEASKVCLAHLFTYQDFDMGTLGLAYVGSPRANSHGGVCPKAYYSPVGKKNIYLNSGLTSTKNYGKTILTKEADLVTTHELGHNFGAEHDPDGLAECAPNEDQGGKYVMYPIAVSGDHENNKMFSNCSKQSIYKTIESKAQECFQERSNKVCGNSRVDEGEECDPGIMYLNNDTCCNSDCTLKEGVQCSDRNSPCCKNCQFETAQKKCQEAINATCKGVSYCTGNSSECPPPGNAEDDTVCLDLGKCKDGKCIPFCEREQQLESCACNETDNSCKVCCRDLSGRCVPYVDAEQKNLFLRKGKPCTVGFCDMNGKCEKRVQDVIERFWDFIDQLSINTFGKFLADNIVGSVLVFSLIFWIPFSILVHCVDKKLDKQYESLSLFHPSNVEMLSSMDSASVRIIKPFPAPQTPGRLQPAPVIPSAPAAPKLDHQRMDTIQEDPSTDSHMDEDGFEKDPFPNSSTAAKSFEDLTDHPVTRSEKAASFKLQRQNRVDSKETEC
FAS-TE inh conf – FAS thioesterase (human) inhibition, confirmation | shares compounds with FAS-TE inh | recombinant FAS-TE, OMFH fluorogenic substrate, fluorescence | inhibition, % at 15 µM | 2,300 compounds, 45% hits | AID 624325;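 active = compounds inhibiting the enzyme by at least 50% at 15 µM in any one of the replicates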;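 also: 0% = enzyme with DMSO only and 100% = wells lacking enzyme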
aDG glyco conf – alpha-DG glycosylation activation, confirmation. Pro5-aDG cells, IIH6 AlphaLISA; scaled to LARGE-overexpressing B10 cells as 100%. activation, % at 10 µM (by protocol). shares compounds with aDG glyco up. AID 651671. 600 compounds, 17% hits;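 active = activation of at least 7% in one or more replicates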;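 also: cells exposed to compound for two days before detection; 0% = DMSO-treated Pro5 cells and 100% = DMSO-treated B10-LARGE cells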
ADAM10 confirm – human ADAM10 inhibition, confirmation; shares compounds with ADAM10 inh; ADAM10 QFRET peptide cleavage, EDANS fluorescence; inhibition, % at 6.95 µM; 2,100 compounds, 1% hits;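 active = inhibition above about 20% chosen separately for each screening run, limit read from the data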;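 also: 0% = DMSO wells and 100% = marimastat wells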
ADAM17 counter – counter-screen for ADAM10 exosite inhibitors: inhibitors of human ADAM17; shares compounds with ADAM10 inh; 2,100 compounds, 0.5% hits; ADAM17 QFRET peptide cleavage, EDANS fluorescence; AID 743214; inhibition, % at 6.95 µM;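 active = mean triplicate inhibition above the solvent-only control wells' mean plus 3 SD, cut at about 12% in these data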;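 also: 0% = DMSO wells and 100% = marimastat wells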
ADAM10 ctr – ADAM10 inhibition, counter-screen for ADAM17 exosite hits | shares compounds with ADAM17 inh | AID 743256 | recombinant ADAM10, EDANS/DABCYL FRET peptide cleavage, 3 h | inhibition, % at 6.95 µM | 2,900 compounds, 47% hits;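 active = mean inhibition over the triplicate runs exceeds the activity threshold set in the earlier primary screen, cut at about 20% in these data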;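 also: 0% = DMSO wells and 100% = marimastat wells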
ADAM17 confirm – human ADAM17 inhibition, confirmation. AID 743257. recombinant ADAM17, EDANS/DABCYL QFRET peptide cleavage. 2,900 compounds, 65% hits. inhibition, % at 6.95 µM. shares compounds with ADAM17 inh;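 active = mean inhibition across replicates above the hit cutoff set in the primary screen, cut at about 8.5% in these data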;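 also: 0% = DMSO wells and 100% = marimastat wells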
* hit, by the source's call. In the library only some 4% were active in any assay of this set; here they are far more common.

How did Cc1cc(N2CCNC[C@@H]2C)ccc1N1CCN[C@H](C)C1 do in these assays?
ADAM10 inh: -3.7; ADAM17 inh: -4.6

How did O=C(C(=O)N1CCOCC1)c1cn(CCCOc2ccccc2)c2ccccc12 do in these assays?
GRIN3A LBD mod: -1.5; ADAM10 inh: -7.2; aDG glyco up: -0.1; FAS-TE inh: 0.0; ADAM17 inh: -1.7

How did CCCCn1nnnc1C(c1cccc2ccccc12)N1CCC2(CC1)C(=O)NCN2c1ccccc1 (stereo not drawn) do in these assays?
ADAM10 inh: -7.9; aDG glyco up: -0.1; FAS-TE inh: 21.9; ADAM17 inh: 0.4

How did O=c1[nH]c2ccccc2n1C1CCN(C(c2ccccc2OC(F)(F)F)c2nnnn2-c2ccc3c(c2)OCCO3)CC1 (stereo not drawn) do in these assays?
ADAM10 inh: 33.5*; aDG glyco up: -0.5; FAS-TE inh: 82.6*; ADAM17 inh: 15.4*; FAS-TE inh conf: 19.0; ADAM10 confirm: 11.4; ADAM17 counter: 2.4

How did CN(Cc1ccccc1)Cc1ccccc1OC(=O)N(C)C do in these assays?
GRIN3A LBD mod: -0.6; ADAM10 inh: -9.4; aDG glyco up: 58.0*; FAS-TE inh: -7.6; ADAM17 inh: -3.4; aDG glyco conf: 0.3

What do the screens show for `COc1ccc(-n2nnnc2C(c2cccc3ccccc23)N2CCC3(CC2)C(=O)NCN3c2ccccc2)cc1` (stereo not drawn)?
ADAM10 inh: 21.2*; aDG glyco up: -0.2; FAS-TE inh: 83.9*; ADAM17 inh: 8.6; FAS-TE inh conf: 16.5; ADAM10 confirm: 10.0; ADAM17 counter: 2.7

How did CC(=O)c1cn(CCCOc2ccccc2)c2ccccc12 do in these assays?
GRIN3A LBD mod: -1.7; ADAM10 inh: 12.3; aDG glyco up: 6.3*; FAS-TE inh: 15.0; ADAM17 inh: 4.7; aDG glyco conf: 0.1

How did COc1ccc(-n2nnnc2C(c2ccccc2)N2CCC(n3c(=O)[nH]c4ccccc43)CC2)cc1 (stereo not drawn) do in these assays?
ADAM10 inh: 2.4; aDG glyco up: -0.4; FAS-TE inh: 25.2; ADAM17 inh: -1.2

How did O=C1NCN(c2ccccc2)C12CCN(C(c1cccs1)c1nnnn1-c1ccc3c(c1)OCCO3)CC2 (stereo not drawn) do in these assays?
ADAM10 inh: 19.7; aDG glyco up: -0.1; FAS-TE inh: 61.9*; ADAM17 inh: 9.0*; FAS-TE inh conf: 22.3; ADAM10 ctr: 29.1*; ADAM17 confirm: 13.1*

Results for Cc1ccc(N2C(=O)NC(=O)C(CCc3ccccn3)(Cc3cccc(Cl)c3Cl)C2=O)cc1 (stereo not drawn) ?
GRIN3A LBD mod: 1.2; ADAM10 inh: -2.8; aDG glyco up: -0.1; FAS-TE inh: -4.1; ADAM17 inh: -0.6

Results for O=c1[nH]c2ccccc2n1C1CCN(C(c2cc3ccccc3o2)c2nnnn2Cc2ccccc2)CC1 (stereo not drawn) ?
ADAM10 inh: 23.4*; aDG glyco up: -0.7; FAS-TE inh: 61.3*; ADAM17 inh: 8.1; FAS-TE inh conf: -2.0; ADAM10 confirm: 10.3; ADAM17 counter: 3.0

What do the screens show for `COc1cccc(C(c2nnnn2-c2ccc3c(c2)OCCO3)N2CCC(n3c(=O)[nH]c4ccccc43)CC2)c1OC` (stereo not drawn)?
ADAM10 inh: 20.5*; aDG glyco up: -0.5; FAS-TE inh: 71.7*; ADAM17 inh: 4.3; FAS-TE inh conf: 0.5; ADAM10 confirm: 7.5; ADAM17 counter: 1.4

What do the screens show for `O=C(O)C1C2CCC(O2)C1C(=O)Nc1ccc(F)c(F)c1` (stereo not drawn)?
GRIN3A LBD mod: 0.2; ADAM10 inh: 0.0; aDG glyco up: -0.3; FAS-TE inh: -7.4; ADAM17 inh: -2.6

How did O=c1[nH]c2ccccc2n1C1CCN(C(c2cccs2)c2nnnn2-c2ccc3c(c2)OCCO3)CC1 (stereo not drawn) do in these assays?
ADAM10 inh: 19.9*; aDG glyco up: -0.5; FAS-TE inh: 63.1*; ADAM17 inh: 6.9; FAS-TE inh conf: 14.8; ADAM10 confirm: 7.8; ADAM17 counter: 1.6

Results for N#CC1c2ccccc2-n2nncc2CN1C(=O)c1ccccc1F (stereo not drawn) ?
ADAM10 inh: 1.0; aDG glyco up: 0.2; FAS-TE inh: -10.7; ADAM17 inh: -1.6

Results for O=c1[nH]c2ccccc2n1C1CCN(C(c2nnnn2-c2ccc3c(c2)OCCO3)C2CC2)CC1 (stereo not drawn) ?
ADAM10 inh: -3.5; aDG glyco up: -0.2; FAS-TE inh: 9.7; ADAM17 inh: 0.6

How did O=C1NCN(c2ccccc2)C12CCN(C(c1cccc3ccccc13)c1nnnn1Cc1ccccc1)CC2 (stereo not drawn) do in these assays?
ADAM10 inh: 21.5*; aDG glyco up: -0.1; FAS-TE inh: 79.1*; ADAM17 inh: 9.9*; FAS-TE inh conf: 4.0; ADAM10 confirm: 11.2; ADAM17 counter: 4.1; ADAM10 ctr: 41.0*; ADAM17 confirm: 17.1*

What do the screens show for `COc1ccc(C(c2nnnn2-c2c(C)cccc2C)N2CCC(n3c(=O)[nH]c4ccccc43)CC2)cc1` (stereo not drawn)?
ADAM10 inh: 22.6*; aDG glyco up: 0.5; FAS-TE inh: 62.5*; ADAM17 inh: 9.7*; FAS-TE inh conf: 35.4*; ADAM10 confirm: 6.2; ADAM17 counter: 2.4

How did O=C1NCN(c2ccccc2)C12CCN(C(c1ccnc3ccccc13)c1nnnn1Cc1ccccc1)CC2 (stereo not drawn) do in these assays?
ADAM10 inh: -11.0; aDG glyco up: -0.1; FAS-TE inh: 7.1; ADAM17 inh: -3.6

Results for Cc1ccnc(-n2c(C)nc3ccccc3c2=O)c1 ?
GRIN3A LBD mod: 3.1; ADAM10 inh: 6.8; aDG glyco up: 7.8*; FAS-TE inh: -10.5; ADAM17 inh: -1.7; aDG glyco conf: 0.6*

Screening data (PubChem BioAssay)
